For 30 compounds, viability results are on record in PubChem BioAssay AID1004 (SRMLSC, 2008).

The structures appear in SMILES notation. Values without a mark were called inactive. Activity calls are given as the source filed them.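 Rule for the calls: active = viability at 10 µM of 29.74% or lower, 3 SD below the compound median; inactive = the rest.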

A short description of this assay: viability of HCT116 lacking mutant beta-catenin – cell-based, DP diverse set, validation, pilot screen (AID 1004). Conditions: HCT116 (mutant beta-catenin deleted) viability, CellTiter-Glo, 60 h; at 10 µM; active compounds read low. (ATP-based viability assays read luminescence as a measure of living cells.)
By viability is commonly meant a read-out of living cells in per cent, often relative to untreated cells. For the compound `CNCCC(Oc1ccc(C(F)(F)F)cc1)c1ccccc1` (stereo not given), the viability is 94.1%.

For `CC(C)NCC(O)COc1cccc2ccccc12` (stereo not given), the viability is 94.6%.

Take `CC1COC2=C1C(=O)C(=O)c1c2ccc2c1CCCC2(C)C` (stereo not given): the viability was 32.2%.

As to `COc1cc2c(c(OC)c1OC)-c1ccc(OC)c(=O)cc1[C@@H](NC(C)=O)CC2`, the viability is 39.6%.

`NCCNS(=O)(=O)c1cccc2c(Cl)cccc12`: the viability is 95.7%.

In the case of `CN=C(NC#N)NCCSCc1nc[nH]c1C`, the viability is 98.3%.

On to `CO/N=C(\C(=O)N[C@@H]1C(=O)N2C(C(=O)O)=C(COC(C)=O)CS[C@H]12)c1csc(N)n1`, for which the viability was 96.4%.

`C=CCc1ccc(O)c(-c2cc(CC=C)ccc2O)c1`: the viability was 99.2%.

With `COc1cccc2c1C(=O)c1c(O)c3c(c(O)c1C2=O)C[C@@](O)(C(=O)CO)C[C@@H]3OC1C[C@@H](N)[C@H](O)[C@H](C)O1` (stereo not given in full), the viability was 27.4% (active).

As to `CC(C)=CCC[C@](C)(O[C@@H]1O[C@H](CO)[C@@H](O)[C@H](O)[C@H]1O)[C@H]1CC[C@]2(C)[C@@H]1[C@H](O)C[C@@H]1[C@@]3(C)CC[C@H](O[C@@H]4O[C@H](CO)[C@@H](O)[C@H](O)[C@H]4O[C@@H]4O[C@H](CO)[C@@H](O)[C@H](O)[C@H]4O)C(C)(C)[C@@H]3[C@@H](O)C[C@]12C`, the viability is 93.8%.

Take `CC12CC3(O)OC(O1)C1(COC(=O)c4ccccc4)[C@@H]3CC21O[C@@H]1O[C@H](CO)[C@@H](O)[C@H](O)[C@H]1O`: the viability was 93.9%.

Take `O=C(c1ccc(F)cc1)C1CCN(CCn2c(=O)[nH]c3ccccc3c2=O)CC1`: the viability was 104%.

Consider `Cn1cnc2c(NCc3ccccc3)nc(NCCO)nc21`, for which the viability is 103%.

On to `O=c1[nH]c(=O)n(C2CCCO2)cc1F` (stereo not given), for which the viability is 94.9%.

`COc1ccc(CC(N)C(=O)N[C@H]2[C@@H](O)[C@H](n3cnc4c(N(C)C)ncnc43)O[C@@H]2CO)cc1` (stereo not given in full): the viability is 7.16% (active).

For the compound `O=C1CCC(N2C(=O)c3ccccc3C2=O)C(=O)N1` (stereo not given), the viability is 96.1%.

Consider `Nc1ccn([C@H]2CC[C@@H](CO)O2)c(=O)n1`, for which the viability was 102%.

As to `C[C@]12CCC(=O)C=C1CC[C@@H]1[C@@H]2[C@@H](O)C[C@@]2(C)[C@H]1CC[C@]2(O)C(=O)CO`, the viability is 98.9%.

Regarding `OCCN(CCO)c1nc(N2CCCCC2)c2nc(N(CCO)CCO)nc(N3CCCCC3)c2n1`, the viability was 109%.

As for `CCOC(=O)c1ncn2c1CN(C)C(=O)c1cc(F)ccc1-2`, the viability was 99.8%.

Consider `C=C(C)[C@H]1CC=C(CO)CC1`, for which the viability was 99.5%.

`CC1(C)[C@@H](O[C@H]2O[C@H](C(=O)O)[C@@H](O)[C@H](O)[C@H]2O[C@@H]2O[C@H](C(=O)O)[C@@H](O)[C@H](O)[C@H]2O)CC[C@]2(C)[C@H]3C(=O)C=C4[C@@H]5C[C@@](C)(C(=O)O)CC[C@]5(C)CC[C@@]4(C)[C@]3(C)CC[C@@H]12`: the viability was 101%.

With `CC(=O)N1CCN(c2ccc(OC[C@H]3CO[C@](Cn4ccnc4)(c4ccc(Cl)cc4Cl)O3)cc2)CC1`, the viability is 76.8%.

As to `O=C(O)c1ccccc1O`, the viability is 103%.

As for `CC1(COc2ccc(CC3SC(=O)NC3=O)cc2)CCCCC1` (stereo not given), the viability is 97%.

In the case of `COc1c(C)c2c(c(O)c1C/C=C(\C)CCC(=O)O)C(=O)OC2`, the viability was 49.1%.

With `C[C@H](CS)C(=O)N1CCC[C@H]1C(=O)O`, the viability was 93.8%.

For `CC(C)C[C@@H](NC(=O)[C@@H](O)[C@H](N)Cc1ccccc1)C(=O)O`, the viability was 92.8%.

`C=C(CCC12O[C@H](C(=O)O)[C@@](O)(C(=O)O)[C@](C(=O)O)(O1)[C@H](OC(=O)/C=C/[C@@H](C)C[C@@H](C)CC)[C@H]2O)[C@@H](OC(C)=O)[C@H](C)Cc1ccccc1`: the viability is 100%.

Turning to `COc1ccc(-c2cc(C(=O)O)no2)cc1`, the viability is 99.2%.
